# In PubChem BioAssay (NCATS):
# Inconclusive results are not listed. Entries that show only a call come without a potency. The source made the active and inactive calls. Calls come from the whole dose curve; as a rule, active = well fitted cell-killing curve with a large enough effect; inconclusive = small, poorly fitted or top-dose-only effect; inactive = flat fitted curve, though single readings scatter.
# Assay: Cell Viability - LYMP2-015 (AID 971); note: nearly all actives have a fitted effect of over 55% in size
# Settings: LYMP2-015 lymphoblastoid cell viability; series mostly up to 92.2 µM
# Text: NIH Chemical Genomics Center [NCGC]
# NIH Molecular Libraries Screening Centers Network [MLSCN]
# National Institutes of Environmental Health Sciences [NIEHS]
# National Toxicology Program [NTP]
# We have developed a 1536-well cell-based assay for quantitative high throughput screening (qHTS) against a number of cell lines to determine in vitro cytotoxicity of small molecules. This particular assay uses a human lymphoblastoid cell line (LYMP2-015) purchased from Coriell Institute for Medical Research.
# NCGC Assay Protocol Summary:
# The CellTiter-Glo luminescent cell viability assay (Promega) is a homogeneous method to measure the number of viable cells in culture. The end point readout of this assay is based on quantitation of intracellular ATP, an indicator of metabolic activity, using the luciferase reaction. Luciferase catalyzes the oxidation of beetle Luciferin to oxyluciferin and light in the presence of ATP. The luminescent signal is proportional to amount of ATP present.
# Using the CellTiter-Glo luminescent cell viability assay, the amount of cellular ATP was measured in the lymphoblastoid cell line with complete culture medium following compound treatment for 24 hours. The assay was performed in opaque white Kalypsys 1536-well plates. In the screen, tetraoctylammonium bromide was used as positive control. Library compounds were measured for their ability to cause acute toxicity in the cell line, as reflected by a decrease in intracellular ATP levels, in a concentration-dependent manner. […] AC50 values were determined from concentration-response data modeled with the standard Hill equation.
# qHTS protocol for CellTiter Glo lymphoblastoid cellular assay
# [Step] [Parameter] [Value] [Description]
# 1. Reagent; 5 uL; 2500 lymphoblastoid cells/well
# 2. Time; 5 hr; 37 C incubation
# 4. Controls; 23 nL; Tetraoctylammonium bromide 6.4pM to 92 uM
# 5. Time; 24 hr; 37 C incubation
# 6. Reagent; 5 uL; CellTiter Glo reagent
# 7. Time; 30 min; Room Temperature
# 8. Detection; Luminescence; Viewlux plate reader
# Keywords: cell viability, cytotoxicity, lymphoblastoid cell line, luminescence, NTPHTS, NTPHTS_NCGC, NIEHS, DSSTox, MLSMR, MLSCN, NIH Roadmap, qHTS, NCGC
# Potency is the fitted concentration of half-maximal effect.
row,Compound,Potency
1,COc1cccc2c1C(=O)c1c(O)c3c(c(O)c1C2=O)C[C@@](O)(C(=O)CO)C[C@@H]3O[C@H]1C[C@H](N)[C@H](O)[C@H](C)O1,0.158 µM (active)
2,O=c1ccc2ccccc2o1,inactive
3,CC(O)C(=O)O (stereo not drawn),inactive
4,COC1=CC(=O)C[C@@H](C)[C@]12Oc1c(Cl)c(OC)cc(OC)c1C2=O,inactive
5,CC/C(=C(/CC)c1ccc(O)cc1)c1ccc(O)cc1,inactive
6,C=CCc1ccc(O)c(OC)c1,inactive
7,CN(C)/N=N/c1nc[nH]c1C(N)=O,inactive
8,CC(C)(C)CC(C)(C)c1ccc(OCCOCC[N+](C)(C)Cc2ccccc2)cc1,25.1 µM (active)
9,O=C(O)CCCCC(=O)O,inactive
10,C=C(CC)C(=O)c1ccc(OCC(=O)O)c(Cl)c1Cl,50.1 µM (active)
11,C[C@]12CC[C@@H]3c4ccc(O)cc4CC[C@H]3[C@@H]1CC[C@@H]2O,inactive
12,O=C1OC(c2ccc(O)cc2)(c2ccc(O)cc2)c2ccccc21,inactive
13,CC(=O)O[C@]1(C(C)=O)CC[C@H]2[C@@H]3C[C@H](C)C4=CC(=O)CC[C@]4(C)[C@H]3CC[C@@]21C,39.8 µM (active)
14,Nc1ccc(C(=O)O)cc1,inactive
15,CCCCCCc1ccc(O)cc1O,inactive
16,CC(=O)Oc1ccc(C(c2ccc(OC(C)=O)cc2)c2ccccn2)cc1,inactive
17,NC(=NCCCCCCN=C(N)/N=C(\N)Nc1ccc(Cl)cc1)/N=C(\N)Nc1ccc(Cl)cc1,39.8 µM (active)
18,Oc1ccc(O)cc1,50.1 µM (active)
